Measurements reported in PubChem BioAssay (EPA / NIEHS).
Results filed as inconclusive are left out. More than one record can exist for a structure, and the calls need not agree. Activity calls are given as the source filed them. How the source made its calls: active means hit-call score of the fitted dose curve at least 0.9, where 1 is the maximum; inconclusive means response in the unintended direction; inactive means score below 0.9.

Assays:
[1] = Tanguay_ZF_120hpf_EYE_legacy: (Legacy) Oregon State University Tanguay Lab 120 Hour Post-fertilization zebrafish Assay for Eye Malformation (AID 2283636);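 further: binary presence or absence of eye malformation scored by brightfield in 120 hpf larvae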
Outline: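 5D wild-type embryos, pronase-dechorionated at 4 hpf; static exposure 6–120 hpf, 28C, dark; DMSO 0.64% final; 5uM trimethyltin chloride positive control. Binary eye-defect scoring at 120 hpf; dead embryos not scored.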

[2] = Tanguay_ZF_120hpf_SNOU_legacy: (Legacy) Oregon State University Tanguay Lab 120 Hour Post-fertilization zebrafish Assay for Snout Malformation (AID 2283637)
Outline: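 Binary brightfield scoring of snout malformation at 120 hpf. Dechorionated 5D wild-type embryos, one per well, static exposure from 6 hpf at 28C, sealed and dark; final DMSO 0.64% (vol/vol), DMSO as baseline; 5uM trimethyltin chloride positive control.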

[3] = Tanguay_ZF_120hpf_OTIC_legacy: (Legacy) Oregon State University Tanguay Lab 120 Hour Post-fertilization zebrafish Assay for Otic Vesicle Malformation (AID 2283639)
Outline: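 Wild-type zebrafish larvae, whole-embryo exposure from early stage to 120 hpf at 28C. Binary brightfield scoring of otic vesicle morphology, fitted in the positive direction against the DMSO baseline.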

[4] = Tanguay_ZF_120hpf_PE_legacy: (Legacy) Oregon State University Tanguay Lab 120 Hour Post-fertilization zebrafish Assay for Pericardial Edema (AID 2283640);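 on AC50: potency for increased incidence of pericardial edema versus DMSO baseline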
Outline: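 Tropical 5D wild-type zebrafish embryos were statically exposed until 120 hpf at 28C, with 0.64% DMSO final. Pericardial edema was scored by brightfield as present or absent; endpoints were not scored in dead embryos.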

[5] = Tanguay_ZF_120hpf_BRAI_legacy: (Legacy) Oregon State University Tanguay Lab 120 Hour Post-fertilization zebrafish Assay for Brain Malformation (AID 2283641)
Outline: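 Tropical 5D wild-type zebrafish embryos exposed statically until 120 hpf at 28C, 0.64% DMSO final, sealed and dark. Brain malformation scored present/absent by brightfield at 120 hpf; dead embryos excluded. Trimethyltin chloride 5uM positive control.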

[6] = Tanguay_ZF_120hpf_SOMI_legacy: (Legacy) Oregon State University Tanguay Lab 120 Hour Post-fertilization zebrafish Assay for Somite Malformation (AID 2283647)
Outline: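 Dechorionated Tropical 5D wild-type zebrafish embryos, one per well from 6 hpf, statically exposed at 28C to 120 hpf in 0.64% DMSO; somite malformation scored present/absent by brightfield; trimethyltin 5 uM positive control; dead embryos not scored.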

[7] = Tanguay_ZF_120hpf_PFIN_legacy: (Legacy) Oregon State University Tanguay Lab 120 Hour Post-fertilization zebrafish Assay for Pectoral Fin Malformation (AID 2283648);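 further: each larva judged yes or no for fin defect by brightfield with dead larvae skipped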
Outline: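 Binary pectoral fin malformation call at 120 hpf by brightfield microscopy; 5D wild-type zebrafish, chorion removed at 4 hpf, one embryo per well from 6 hpf, static exposure at 28C; DMSO (0.64% final) as baseline.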

[8] = Tanguay_ZF_120hpf_CFIN_legacy: (Legacy) Oregon State University Tanguay Lab 120 Hour Post-fertilization zebrafish Assay for Caudal Fin Malformation (AID 2283649)
Outline: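 Dechorionated Tropical 5D wild-type embryos, one per well from 6 hpf, static exposure to 120 hpf at 28C in 0.64% DMSO. Caudal fin malformation scored by brightfield as present/absent; not scored in dead embryos.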

[9] = Tanguay_ZF_120hpf_PIG_legacy: (Legacy) Oregon State University Tanguay Lab 120 Hour Post-fertilization zebrafish Assay for Pigmentation Malformation (AID 2283650)
Outline: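 Brightfield scoring of pigmentation malformation at 120 hpf, recorded as binary present/absent per larva. Exposure: dechorionated 5D wild-type embryos, one per well, static from 6 hpf at 28C, final DMSO 0.64% (vol/vol). Dead embryos not scored.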

[10] = Tanguay_ZF_120hpf_CIRC_legacy: (Legacy) Oregon State University Tanguay Lab 120 Hour Post-fertilization zebrafish Assay for Circulatory Malformation (AID 2283651)
Outline: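 Binary circulatory-malformation call at 120 hpf via brightfield imaging, relative to DMSO controls. Embryos (5D strain, chorion removed) received static, light-shielded exposure at 28C.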

| Structure (SMILES) | AC50 [1] | AC50 [2] | outcome [3] | AC50 [4] | outcome [5] | outcome [6] | outcome [7] | outcome [8] | outcome [9] | outcome [10] | outcome [1] | outcome [2] | outcome [4] | AC50 [5] | AC50 [7] |
| --- | --- | --- | --- | --- | --- | --- | --- | --- | --- | --- | --- | --- | --- | --- | --- |
| O=C1C2(Cl)C3(Cl)C4(Cl)C(Cl)(Cl)C5(Cl)C3(Cl)C1(Cl)C5(Cl)C24Cl (stereo not given) | 79.7 µM (active) | 9.66 µM (active) | inactive | 38.8 µM (active) | inactive | inactive | inactive | inactive | inactive | inactive | – | – | – | – | – |
| NC(=O)O | – | – | – | – | inactive | inactive | – | inactive | – | inactive | inactive | inactive | inactive | – | – |
| Oc1cccc2cccnc12 | – | – | inactive | – | inactive | inactive | inactive | inactive | inactive | inactive | – | inactive | inactive | – | – |
| O=[N+]([O-])c1ccc(O)c([N+](=O)[O-])c1 | – | – | inactive | – | inactive | – | inactive | – | inactive | inactive | inactive | inactive | inactive | – | – |
| CCN1CCC2(CC1)COc1cc3c(cc12)N(C(=O)c1ccc(-c2ccc(-c4nnc(C)o4)cc2C)cc1)CC3 | – | – | inactive | – | inactive | inactive | inactive | – | inactive | inactive | inactive | inactive | inactive | – | – |
| ClCC(Cl)CCl | – | – | inactive | – | inactive | inactive | – | inactive | inactive | inactive | – | inactive | inactive | – | – |
| Cc1ccccc1N | – | – | – | – | inactive | inactive | inactive | inactive | inactive | inactive | inactive | inactive | inactive | – | – |
| CC(C)(OO)c1ccccc1 | – | – | inactive | – | – | inactive | inactive | inactive | inactive | inactive | inactive | inactive | inactive | – | – |
| C[C@]12CCC(=O)C[C@@H]1CC[C@@H]1[C@@H]2CC[C@]2(C)[C@@H](O)CC[C@@H]12 | – | – | inactive | – | inactive | inactive | inactive | inactive | inactive | inactive | inactive | inactive | inactive | – | – |
| Cn1sc(Cl)cc1=O | – | – | inactive | – | inactive | – | inactive | inactive | inactive | – | inactive | – | inactive | – | – |
| C=C(C)C(=O)[O][Sn]([CH2]CCC)([CH2]CCC)[CH2]CCC | – | – | inactive | – | inactive | inactive | inactive | inactive | inactive | inactive | inactive | inactive | inactive | – | – |
| C=CC(=O)OCCCCCC(C)C | – | – | inactive | – | inactive | inactive | inactive | inactive | – | inactive | inactive | inactive | inactive | – | – |
| O=C(Nc1ccc2[nH]ccc2c1)c1cc2cc(F)ccc2n1Cc1cccc(F)c1 | – | – | inactive | – | inactive | inactive | inactive | inactive | inactive | inactive | inactive | inactive | inactive | – | – |
| CCC(=O)C(CC(C)N(C)C)(c1ccccc1)c1ccccc1 (stereo not given) | – | 29.1 µM (active) | inactive | 7.24 µM (active) | inactive | inactive | inactive | inactive | inactive | inactive | inactive | – | – | – | – |
| O=C(O)C(Cl)(Cl)Cl | – | – | inactive | – | inactive | inactive | inactive | inactive | inactive | inactive | inactive | inactive | inactive | – | – |
| CN(C)N=O | – | – | inactive | – | inactive | inactive | – | inactive | – | inactive | inactive | inactive | inactive | – | – |

| Structure (SMILES) | AC50 [1] | AC50 [2] | outcome [3] | AC50 [4] | outcome [5] | outcome [6] | outcome [7] | outcome [8] | outcome [9] | outcome [10] | outcome [1] | outcome [2] | outcome [4] | AC50 [5] | AC50 [7] |
| --- | --- | --- | --- | --- | --- | --- | --- | --- | --- | --- | --- | --- | --- | --- | --- |
| CCCCCCCCc1ccc(O)cc1 | – | – | inactive | – | inactive | inactive | inactive | inactive | – | – | inactive | inactive | inactive | – | – |
| CCOP(=S)(OCC)Oc1nc(Cl)c(Cl)cc1Cl | – | – | inactive | – | inactive | inactive | – | inactive | inactive | inactive | inactive | inactive | inactive | – | – |
| CC(=O)[O][Hg][c]1ccccc1 | – | – | inactive | – | inactive | inactive | inactive | inactive | inactive | inactive | inactive | inactive | inactive | – | – |
| O=C(O)C(F)(F)C(F)(F)C(F)(F)C(F)(F)C(F)(F)C(F)(F)C(F)(F)C(F)(F)C(F)(F)C(F)(F)F | – | – | inactive | – | inactive | inactive | inactive | inactive | inactive | inactive | inactive | inactive | inactive | – | – |
| O=c1[nH]c(=O)[nH]c(=O)[nH]1 | – | – | inactive | – | inactive | inactive | inactive | – | inactive | inactive | inactive | inactive | inactive | – | – |
| O=C(O)C(F)(F)C(F)(F)C(F)(F)C(F)(F)C(F)(F)C(F)(F)F | – | – | inactive | – | inactive | – | inactive | inactive | inactive | inactive | inactive | – | inactive | – | – |
| CC(C)(C)CC(C)(C)c1ccc(O)cc1 | – | – | inactive | – | – | inactive | inactive | inactive | – | – | inactive | – | inactive | – | – |
| CCC(C)(C)c1ccc(O)c(C(C)(C)CC)c1 | – | – | inactive | – | inactive | inactive | – | inactive | inactive | inactive | inactive | inactive | inactive | – | – |
| ClC1(Cl)C2(Cl)C3(Cl)C4(Cl)C(Cl)(Cl)C5(Cl)C3(Cl)C1(Cl)C5(Cl)C24Cl (stereo not given) | – | – | inactive | – | inactive | inactive | inactive | inactive | inactive | inactive | inactive | inactive | inactive | – | – |
| CC12CC1(C)C(=O)N(c1cc(Cl)cc(Cl)c1)C2=O (stereo not given) | – | – | inactive | – | inactive | inactive | – | – | inactive | inactive | inactive | inactive | inactive | – | – |
| CC(C)(C)c1cc(O)ccc1O | – | – | inactive | – | inactive | inactive | inactive | inactive | – | inactive | inactive | inactive | inactive | – | – |
| CC(C)(c1ccccc1)c1ccc(O)c(C(C)(C)c2ccccc2)c1 | – | – | inactive | – | inactive | – | inactive | inactive | inactive | inactive | inactive | inactive | inactive | – | – |
| C[C@@H]1C[C@@H]([C@H](O)CC2CC(=O)NC(=O)C2)C(=O)[C@@H](C)C1 | – | – | inactive | – | inactive | inactive | – | inactive | inactive | inactive | inactive | – | inactive | – | – |
| CCOP(=S)(OCC)SCSP(=S)(OCC)OCC | – | – | inactive | – | inactive | inactive | inactive | inactive | – | inactive | inactive | inactive | inactive | – | – |
| COc1cc(-c2ccc(N)c(OC)c2)ccc1N | 57 µM (active) | 12 µM (active) | inactive | 12.5 µM (active) | inactive | inactive | inactive | inactive | inactive | inactive | inactive | inactive | inactive | 77.2 µM (active) | 87.5 µM (active) |
